Data as given in PubChem BioAssay (Tox21).
Values joined by “and” are separate entries in the source; they are usually repeats but may differ in a detail not shown here. Equal entries are not always repeated. Inconclusive results are not listed. Entries that show only a call come without a potency. The source holds several records for some structures; these can differ, active in one and inactive in another. Active and inactive are the calls of the source. Unless noted, the call rests on the fitted dose curve; in most records, active means well fitted curve in the direction sought with a large enough effect in the repeat runs; inconclusive means weak or mixed curves; inactive means no such curve, though single readings can be large; an effect the other way counts as inactive or inconclusive.

What was measured:
[1] = qHTS assay to identify small molecule antagonists of the estrogen receptor alpha (ER-alpha) signaling pathway using the BG1 cell line in the presence of 0.1 nM 17-beta-estradiol - cell viability counter screen (AID 1259241); further: nearly all actives have a fitted effect of over 40% in size
How it was run: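 Following 5 days in phenol red-free medium with charcoal-stripped serum, VM7Luc4E2 cells received test compounds alongside 0.1 nM 17beta-estradiol (final) at 37C for 22 hr. Live cells were then quantified via protease-substrate fluorescence.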

[2] = qHTS assay to identify small molecule antagonists of the androgen receptor (AR) signaling pathway using the MDA cell line in the presence of 0.5 nM R1881 - cell viability counter screen (AID 1259242); further: nearly all actives have a fitted effect of over 45% in size
How it was run: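 Human breast carcinoma MDA-kb2 cells, cultured without CO2, receive compounds alongside 0.5 nM (final) R1881 agonist. After 16 hr at 37C, viability is taken as live-cell protease signal.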

[3] = target: Androgen receptor (Homo sapiens) (UniProt P10275); experiment: qHTS assay to identify small molecule antagonists of the androgen receptor (AR) signaling pathway using the MDA cell line in the presence of 0.5 nM R1881 (AID 1259243); further: nearly all actives have a fitted effect of over 50% in size; further: potency means the concentration at half of the fitted maximal effect
How it was run: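 Cells: MDA-kb2 (MMTV-luc). Stimulus: 0.5 nM R1881. Time: 16 hr, 37C, no CO2. Detection: ONE-Glo luminescence after 30 min at RT.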

[4] = target: Estrogen receptor (Homo sapiens) (UniProt P03372); experiment: qHTS assay to identify small molecule antagonists of the estrogen receptor alpha (ER-alpha) signaling pathway using the BG1 cell line in the presence of 0.1 nM 17-beta-estradiol (AID 1259244); further: nearly all actives have a fitted effect of over 50% in size; further: potency means the concentration at half of the fitted maximal effect
How it was run: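 Seeding of stripped-serum-adapted VM7Luc4E2 cells, 24 h attachment, compound transfer, then 0.1 nM final 17beta-estradiol; after 22 h incubation, ONE-Glo reagent and luminescence reading.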

[5] = qHTS assay to identify small molecule phospholipidosis (PLD) inducers (AID 1259344; active means well fitted curve in the direction sought with a large enough effect; an effect the other way counts as inactive or inconclusive)
How it was run: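 Cells (HepG2, 900 per well) attach for 4 h, receive LipidTOX Red and compound together, incubate 24 h at 37 C, are fixed 30 min with paraformaldehyde/Hoechst, then imaged at one site per well.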

[6] = qHTS assay to identify small molecule HDAC inhibitors (AID 1259364);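 further: wild-type HCT-116 cells with endogenous class I/II HDAC activity; top concentration of the series differs between compounds; nearly all actives have a fitted effect of over 45% in size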
How it was run: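 After a 2 hr compound incubation (37C, 5% CO2), HCT-116 cells seeded at 1,500/well the day before received HDAC-Glo reagent; signal read as luminescence after 30 min at room temperature.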

[7] = qHTS assay to identify small molecule HDAC inhibitors - cell viability counter screen (AID 1259365); further: series mostly up to about 92 µM; nearly all actives have a fitted effect of over 50% in size
How it was run: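 HCT-116 wild-type, overnight attachment; 2hr drug exposure, 37C; CellTiter-Glo luminescent ATP readout after 30min RT.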

[8] = qHTS assay to identify small molecule agonists of the sonic hedgehog signaling (Shh) pathway - cell viability counter screen (AID 1259366); further: nearly all actives have a fitted effect of over 50% in size
How it was run: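 Compounds in DMSO were pin-transferred onto 3T3 Gli1-Luc cells that had settled 4hr; plates then stood 24hr at 37C and 5% CO2. One hour before the end, CellTiter-Fluor was added and fluorescence recorded.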

[9] = qHTS assay to identify small molecule antagonists of the sonic hedgehog signaling (Shh) pathway - cell viability counter screen (AID 1259367); further: nearly all actives have a fitted effect of over 55% in size
How it was run: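 Cytotoxicity was assessed in parallel with Shh reporter activity by measuring live-cell protease fluorescence (CellTiter-Fluor) in NIH/3T3 cells stably carrying Gli1-Luc, treated with compound under conditioned medium stimulation for 23 hr plus 1 hr reagent incubation.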

[10] = qHTS assay to identify small molecule agonists of the sonic hedgehog signaling (Shh) pathway (AID 1259368; calls by dose curve;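 further: NIH/3T3-derived 3T3Gli1-Luc cells carrying a stable Gli1-driven firefly luciferase reporter; series mostly up to about 92 µM; nearly all actives have a fitted effect of over 15% in size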)
How it was run: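 Stable NIH/3T3 Gli1-Luc reporter clone; 24 hr cpd exposure after a 4 hr settling period; luminescence endpoint.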

[11] = qHTS assay to identify small molecule antagonists of the sonic hedgehog signaling (Shh) pathway (AID 1259369; calls by dose curve; further: nearly all actives have a fitted effect of over 45% in size; further: potency means the concentration at half of the fitted maximal effect)
How it was run: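 Gli1 transcriptional reporter (firefly Luc) in NIH/3T3 background, conditioned-medium activated. 24hr exposure, luminescence endpoint.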

[12] = qHTS assay to identify small molecule agonists of the androgen receptor (AR) signaling pathway in the presence of an antagonist - cell viability counter screen (AID 1259379); further: nearly all actives have a fitted effect of over 25% in size; further: potency means the concentration at half of the fitted maximal effect
How it was run: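 Counter screen for cell viability run in parallel with the AR agonist-mode luciferase assay. MDA-kb2 cells were co-treated with nilutamide (3.0uM final) and compounds, then incubated 16 hr at 37C, and CellTiter-Fluor fluorescence was measured.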

[13] = qHTS assay to identify small molecule agonists of the estrogen receptor beta (ER-beta) signaling pathway - cell viability counter screen (AID 1259380); further: nearly all actives have a fitted effect of over 30% in size
How it was run: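 In this qHTS counter screen, HEK293T cells carrying an ER-beta/UAS beta-lactamase reporter, grown in 2% charcoal-stripped FBS, received compound for 16 hr; ATP-based CellTiter-Glo luminescence was then read after 30 min at room temperature.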

[14] = target: Androgen receptor (Homo sapiens) (UniProt P10275); experiment: qHTS assay to identify small molecule agonists of the androgen receptor (AR) signaling pathway in the presence of an antagonist (AID 1259381; calls by dose curve; further: nearly all actives have a fitted effect of over 15% in size)
How it was run: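 AR antagonist background: nilutamide 3.0uM final. Cell line: MDA-kb2, MMTV-driven luciferase, responsive to both AR and GR. Exposure 16hr, 37C, no CO2; ONE-Glo luminescence.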

[15] = qHTS assay to identify small molecule antagonists of the estrogen receptor beta (ER-beta) signaling pathway - cell viability counter screen (AID 1259382); further: series mostly up to about 92 µM; nearly all actives have a fitted effect of over 55% in size
How it was run: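 HEK293T ER-beta-UAS-bla, 2% charcoal-stripped FBS; compounds + 1nM E2 16 hr 37C; CellTiter-Glo luminescence, 30 min RT.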

[16] = target: Estrogen receptor (Homo sapiens) (UniProt P03372); experiment: qHTS assay to identify small molecule agonists of the estrogen receptor alpha (ER-alpha) signaling pathway in the presence of an antagonist (AID 1259383; calls by dose curve; further: top concentration of the series differs between compounds; nearly all actives have a fitted effect of over 15% in size)
How it was run: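 ER-alpha agonism measured under antagonist challenge: 10.0nM ICI-182,780 (final) plus compound, 15 concentrations, 22hr, VM7Luc4E2 ERE-luciferase cells. Read by luminescence.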

[17] = qHTS assay to identify small molecule agonists or antagonists of the thyroid stimulating hormone receptor (TSHR) signaling pathway - wild type cell line counter screen (AID 1259384; calls by dose curve)
How it was run: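 Wild-type HEK293 cells were plated 18 h at 37 C/5% CO2, pin-dosed with compound plus Ro20-1724 medium, held 30 min at room temperature, then given cAMP-d2 and anti-cAMP-cryptate; fluorescence was read after 1 h. Fifteen concentrations, triplicate.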

[18] = target: Thyrotropin receptor (Homo sapiens) (UniProt P16473); experiment: qHTS assay to identify small molecule antagonists of the thyroid stimulating hormone receptor (TSHR) signaling pathway (AID 1259385; calls by dose curve; further: nearly all actives have a fitted effect of over 20% in size)
How it was run: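 TSHR-HEK293 cells were plated and held 18 h at 37C/5% CO2, then given compound plus Ro20-1724 and stimulated with TSH at 1.5 ng/mL final. After 30 min at room temperature, cAMP was detected with cAMP-d2/anti-cAMP-cryptate (1 h) by fluorescence.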

[19] = target: Estrogen receptor beta (Homo sapiens) (UniProt Q92731); experiment: qHTS assay to identify small molecule agonists of the estrogen receptor beta (ER-beta) signaling pathway (AID 1259377; active means well fitted activation curve with a large enough effect in the signal ratio in the repeat runs, not every such curve was filed as active; the % refers to the signal ratio)
How it was run: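 qHTS in ER-beta-UAS-bla HEK293T cells: 6 hr settling, then 16 hr compound at 37C, then LiveBLAzer substrate 2 h at RT before fluorescence reading.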

[20] = target: Estrogen receptor beta (Homo sapiens) (UniProt Q92731); experiment: qHTS assay to identify small molecule antagonists of the estrogen receptor beta (ER-beta) signaling pathway (AID 1259378; active means well fitted inhibition curve with a large enough effect in the signal ratio in the repeat runs, not every such curve was filed as active; the % refers to the signal ratio; further: potency means the concentration at half of the fitted maximal effect)
How it was run: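 ER-beta-UAS-bla HEK293T (GripTite) cells in 2% charcoal-stripped FBS medium were preincubated 6 hr at 37C, dosed with compound, then stimulated with 1 nM E2 (final) for 16 hr; beta-lactamase reporter read by B/G FRET fluorescence after 2 hr substrate loading.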

Estrogen receptor beta (Homo sapiens), sequence (Q92731 whole entry, looked up): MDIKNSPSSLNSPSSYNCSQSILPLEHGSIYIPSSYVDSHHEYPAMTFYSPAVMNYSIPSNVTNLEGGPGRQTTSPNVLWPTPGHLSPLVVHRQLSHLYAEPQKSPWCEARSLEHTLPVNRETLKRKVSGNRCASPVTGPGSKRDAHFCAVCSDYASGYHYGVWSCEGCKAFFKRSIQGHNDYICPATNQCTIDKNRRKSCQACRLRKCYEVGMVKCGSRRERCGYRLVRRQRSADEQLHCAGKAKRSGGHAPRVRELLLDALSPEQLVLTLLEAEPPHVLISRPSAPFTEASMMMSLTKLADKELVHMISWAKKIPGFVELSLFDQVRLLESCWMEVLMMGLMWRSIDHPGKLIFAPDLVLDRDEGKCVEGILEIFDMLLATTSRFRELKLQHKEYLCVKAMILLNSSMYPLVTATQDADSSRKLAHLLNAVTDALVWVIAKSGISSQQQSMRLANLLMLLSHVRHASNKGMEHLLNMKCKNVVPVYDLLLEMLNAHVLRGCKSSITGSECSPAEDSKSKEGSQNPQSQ
Thyrotropin receptor (Homo sapiens), sequence (P16473 whole entry, looked up): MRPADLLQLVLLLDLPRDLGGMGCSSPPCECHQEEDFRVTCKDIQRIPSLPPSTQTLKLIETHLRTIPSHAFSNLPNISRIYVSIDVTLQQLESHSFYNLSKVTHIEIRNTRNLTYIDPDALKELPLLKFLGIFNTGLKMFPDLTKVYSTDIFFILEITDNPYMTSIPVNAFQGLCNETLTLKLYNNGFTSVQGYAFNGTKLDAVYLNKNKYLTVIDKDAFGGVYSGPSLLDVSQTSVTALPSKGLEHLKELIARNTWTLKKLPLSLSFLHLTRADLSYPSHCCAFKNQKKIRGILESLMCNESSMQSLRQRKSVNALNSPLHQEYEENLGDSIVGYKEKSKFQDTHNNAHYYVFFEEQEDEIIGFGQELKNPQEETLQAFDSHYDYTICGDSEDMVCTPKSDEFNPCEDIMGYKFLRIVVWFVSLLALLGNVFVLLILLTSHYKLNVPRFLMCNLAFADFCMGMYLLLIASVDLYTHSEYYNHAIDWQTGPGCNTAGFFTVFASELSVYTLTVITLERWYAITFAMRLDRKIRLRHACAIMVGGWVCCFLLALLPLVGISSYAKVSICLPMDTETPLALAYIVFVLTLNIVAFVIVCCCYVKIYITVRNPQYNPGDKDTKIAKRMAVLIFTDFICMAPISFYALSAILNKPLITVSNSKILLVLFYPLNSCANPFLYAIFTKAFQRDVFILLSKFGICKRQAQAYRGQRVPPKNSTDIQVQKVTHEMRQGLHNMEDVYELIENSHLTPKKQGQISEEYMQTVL
Estrogen receptor (Homo sapiens), sequence (P03372 whole entry, looked up): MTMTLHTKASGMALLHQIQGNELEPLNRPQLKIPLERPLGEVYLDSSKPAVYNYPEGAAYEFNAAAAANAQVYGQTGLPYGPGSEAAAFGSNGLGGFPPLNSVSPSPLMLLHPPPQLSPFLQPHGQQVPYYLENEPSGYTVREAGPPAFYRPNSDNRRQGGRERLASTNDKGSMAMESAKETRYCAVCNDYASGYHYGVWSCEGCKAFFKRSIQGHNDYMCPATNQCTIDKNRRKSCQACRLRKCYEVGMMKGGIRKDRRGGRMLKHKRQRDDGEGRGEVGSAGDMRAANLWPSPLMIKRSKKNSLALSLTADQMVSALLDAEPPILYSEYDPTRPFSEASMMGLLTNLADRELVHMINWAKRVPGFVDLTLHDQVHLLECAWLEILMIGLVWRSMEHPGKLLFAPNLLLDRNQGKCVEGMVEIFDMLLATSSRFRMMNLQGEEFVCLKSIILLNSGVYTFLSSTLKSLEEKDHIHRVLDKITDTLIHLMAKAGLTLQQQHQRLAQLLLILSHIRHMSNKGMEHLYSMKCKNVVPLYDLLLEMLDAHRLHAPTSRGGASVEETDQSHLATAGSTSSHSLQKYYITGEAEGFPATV
Androgen receptor (Homo sapiens), sequence (P10275 whole entry, looked up): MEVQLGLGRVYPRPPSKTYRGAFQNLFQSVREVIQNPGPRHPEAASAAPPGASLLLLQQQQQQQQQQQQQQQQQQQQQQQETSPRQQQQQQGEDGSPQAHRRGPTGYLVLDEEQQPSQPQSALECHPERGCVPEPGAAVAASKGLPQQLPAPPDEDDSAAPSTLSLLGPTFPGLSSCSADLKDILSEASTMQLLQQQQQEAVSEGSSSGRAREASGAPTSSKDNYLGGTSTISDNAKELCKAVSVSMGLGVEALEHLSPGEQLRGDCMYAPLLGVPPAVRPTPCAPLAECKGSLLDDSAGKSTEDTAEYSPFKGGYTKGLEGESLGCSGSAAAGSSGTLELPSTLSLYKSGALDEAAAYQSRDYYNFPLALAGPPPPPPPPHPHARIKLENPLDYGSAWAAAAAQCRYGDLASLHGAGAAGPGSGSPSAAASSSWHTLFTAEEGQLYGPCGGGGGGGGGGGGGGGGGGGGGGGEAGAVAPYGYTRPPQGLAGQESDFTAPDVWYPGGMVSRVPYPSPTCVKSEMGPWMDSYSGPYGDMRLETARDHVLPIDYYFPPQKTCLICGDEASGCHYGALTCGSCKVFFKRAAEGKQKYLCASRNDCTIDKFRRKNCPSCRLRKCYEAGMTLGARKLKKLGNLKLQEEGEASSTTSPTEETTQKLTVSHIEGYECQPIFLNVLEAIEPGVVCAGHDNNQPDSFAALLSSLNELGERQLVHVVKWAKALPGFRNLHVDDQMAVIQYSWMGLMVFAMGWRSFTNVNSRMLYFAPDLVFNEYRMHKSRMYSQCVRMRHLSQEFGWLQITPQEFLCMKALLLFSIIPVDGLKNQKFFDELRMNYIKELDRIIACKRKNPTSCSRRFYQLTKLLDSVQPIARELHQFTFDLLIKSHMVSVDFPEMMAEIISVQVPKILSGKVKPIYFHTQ

Row | Structure (SMILES) | Potency [1] | Potency [2] | Potency [3] | Potency [4] | outcome [5] | Potency [6] | Potency [7] | Potency [8] | Potency [9] | Potency [10] | Potency [11] | Potency [12] | Potency [13] | outcome [14] | Potency [15] | Potency [16] | Potency [17] | Potency [18] | Potency [19] | Potency [20]
1 | COP(=S)(OC)Oc1ccc(S(=O)(=O)N(C)C)cc1 | inactive | inactive | inactive | inactive | inactive | inactive | inactive | inactive | inactive | inactive | inactive | inactive | inactive | inactive | inactive | inactive | inactive | inactive |  | 
2 | C[N+](C)(C)CC(=O)O | inactive | inactive |  | inactive | inactive | inactive | inactive | inactive | inactive | inactive |  | inactive | inactive |  | inactive | inactive |  |  |  | 
3 | N#Cc1nn(-c2c(Cl)cc(C(F)(F)F)cc2Cl)c(N)c1S(=O)C(F)(F)F (centres undefined) | inactive | inactive | 9.75 µM (active) and 15 µM (active) |  | inactive | inactive | inactive | inactive | inactive | inactive |  | 61.5 µM (active) and inactive | inactive | inactive | inactive |  |  | inactive | inactive | 23.7 µM (active)
4 | CSc1nc(NC(C)C)nc(NC(C)C)n1 | inactive | inactive |  | inactive |  | inactive | inactive | inactive | inactive | inactive |  | inactive | inactive |  | inactive | inactive |  |  | inactive | inactive
5 | NN=C(N)N | inactive | inactive |  |  | inactive | inactive |  | inactive | inactive | inactive | inactive | inactive | inactive |  | inactive |  |  |  |  | 
6 | CCOC(=O)c1ccccc1N | inactive | inactive |  | inactive |  | inactive |  | inactive | inactive | inactive | inactive | inactive | inactive |  | inactive | inactive |  | inactive | inactive | inactive
7 | CC(C)(O)C(=O)Nc1ccc([N+](=O)[O-])c(C(F)(F)F)c1 | inactive | inactive |  | 31.3 µM (active) and 35.5 µM (active) |  | inactive |  | inactive | inactive | inactive | 24.8 µM (active) and 22.4 µM (active) |  | inactive |  | inactive |  |  | inactive | inactive | inactive
8 | CC(O)CN(CC(C)O)CC(C)O (centres undefined) | inactive | inactive |  |  |  | inactive | inactive | inactive | inactive | inactive | inactive | inactive | inactive |  | inactive |  |  | inactive | inactive | inactive
